Most compounds without a hit are left out; they make up all but 2.4% or so of the library.
Cruzain inh noDet = qHTS Assay for Promiscuous and Specific Inhibitors of Cruzain (without detergent); AID 1476, 2009; purified cruzain, Z-FR-AMC fluorescence, no detergent; 2.3% of 200,000 active; Potency, µM, actives largely listed as inhibitors; note: nearly all actives have a fitted effect of over 40% in size
Target sequence (P25779 123-467 limits assumed): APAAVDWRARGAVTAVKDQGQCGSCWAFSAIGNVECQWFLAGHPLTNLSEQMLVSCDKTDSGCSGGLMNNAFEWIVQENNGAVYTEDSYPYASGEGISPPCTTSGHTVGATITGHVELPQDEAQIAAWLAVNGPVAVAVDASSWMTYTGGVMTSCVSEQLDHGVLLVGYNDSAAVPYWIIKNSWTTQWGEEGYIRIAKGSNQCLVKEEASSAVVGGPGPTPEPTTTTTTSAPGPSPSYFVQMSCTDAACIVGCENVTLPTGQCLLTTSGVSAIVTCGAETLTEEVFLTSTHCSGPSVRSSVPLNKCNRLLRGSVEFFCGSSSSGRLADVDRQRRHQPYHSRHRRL
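Detergent-free condition (0.00005% Triton X-100) in acetate buffer pH 5.5 with DTT. 1.5 nM enzyme and compound were pre-mixed 15 min, then 2 uM Z-FR-AMC substrate added; reaction progress from fluorescence change between first and third reads (60 s).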
Cruzain inh Det = qHTS Assay for Promiscuous and Specific Inhibitors of Cruzain (with detergent) | purified cruzain, Z-FR-AMC fluorescence, 0.01% Triton | Cruzipain (Trypanosoma cruzi), P25779 | Potency, µM, hits mostly inhibitors | AID 1478, 2009 | 0.43% of 200,000 active; note: nearly all actives have a fitted effect of over 40% in size
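Detergent-containing run (0.01% Triton X-100) in acetate buffer pH 5.5 with 5 mM DTT: enzyme at 1.5 nM final, 15 min compound preincubation at room temperature, then 2 uM Z-FR-AMC substrate. Activity taken as 60 s fluorescence increase at 360/450 nm.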
Large screens that a line does not name were inactive. Calls come from the whole dose curve; as a rule, active = well fitted curve in the direction sought with a large enough effect; inconclusive = small, poorly fitted or top-dose-only effect, or another doubt; inactive = no such curve, though single readings can be large; an effect the other way counts as inactive or inconclusive.

Cc1ccc2nc(NC(=O)CSc3[nH]c(=O)ncc3C)sc2c1	none
Cc1cc(C)c2c(CC(=O)Nc3ccc(S(=O)(=O)N4CCCCC4)cc3)coc2c1	Cruzain inh noDet inconclusive
CN(C)Cc1cc(C(C)(C)C)cc(CNC2CCCCC2)c1O	none
CC(=O)c1ccc(NC(=O)CSc2nnc3c(n2)[nH]c2ccccc23)cc1	Cruzain inh noDet inconclusive
O=C(Nc1ccc2c(c1)OCO2)C1CCN(S(=O)(=O)c2cccs2)CC1	Cruzain inh noDet inconclusive
CCOC(=O)c1c(C)[nH]c(C)c1S(=O)(=O)N1CCCC(C(=O)Nc2ccccc2OCC)C1 (configuration not stated)	none
CCc1ccccc1NC(=O)C(CC)Sc1nc2cc3c(cc2c(=O)n1Cc1ccco1)OCO3 (configuration not stated)	none
CCc1ccc(S(=O)(=O)c2nnn3c2nc(Nc2cc(OC)ccc2OC)c2sccc23)cc1	none
O=C(O)C[n+]1ccccc1	none
COc1cccc(C(=O)NCC(=O)N/N=C/c2ccc(OC(=O)c3cccs3)c(OC)c2)c1	none
COc1ccc(Cl)cc1NC(=O)Cn1c(=O)c(-c2ccccc2NC(C)=O)nc2ccccc21	none
COc1ccc(-c2noc(CSc3nc4sc(C)c(C)c4c(=O)n3-c3ccccc3)n2)cc1OC	none
COn1c2c(c3c4no[n+]([O-])c4ccc31)CCCC2	Cruzain inh noDet 20µM
Nn1cnnc1N/N=C\c1ccc(-c2ccccc2[N+](=O)[O-])o1	Cruzain inh Det 20µM
O=C(N/N=C/c1ccc[nH]1)c1ccccc1[N+](=O)[O-]	none
Cc1nc(NC(=O)c2ccccc2)sc1-c1csc(NCc2ccccc2)n1	Cruzain inh noDet inconclusive
Cc1c(C(=O)Nc2ccc(-c3nc4cc(Cl)ccc4o3)cc2)oc2ccccc12	none
CCNc1ncc2nc(-c3cccc(C#N)c3)c(=O)n(Cc3cccc(OC)c3)c2n1	none
COc1ccc(-c2nc3ccc(C(=O)NCc4ccccc4)cc3nc2-c2ccc(OC)cc2)cc1	none
Clc1nc(-c2cccnc2)nc2scc(-c3ccccc3)c12	none
O=C(CNC(=O)/C(=C\c1ccc(F)cc1)NC(=O)c1ccccc1)OCc1ccccc1	Cruzain inh noDet inconclusive, Cruzain inh Det 17.8µM
CCOC(=O)c1sc2nc(SCC(=O)NCc3ccco3)n(Cc3ccccc3)c(=O)c2c1C	Cruzain inh noDet 7.9µM
Cc1cccc(NC(c2cccc(Cl)c2)c2ccc3cccnc3c2O)n1 (configuration not stated)	Cruzain inh noDet inconclusive
COc1ccccc1-c1ccc(/C=C2/C=C(CC(C)C)OC2=O)o1	Cruzain inh noDet 31.6µM
COc1ccccc1NS(=O)(=O)c1cc([N+](=O)[O-])ccc1N/N=C/c1c[nH]c2ccccc12	Cruzain inh noDet 10µM
COc1ccc(/C=N/Nc2ccc([N+](=O)[O-])cc2S(=O)(=O)N2CCN(C)CC2)cc1	none
CC1(C)Cc2c(C#N)c(SCC(=O)c3ccccc3)nc(N3CCOCC3)c2CO1	Cruzain inh noDet inconclusive
COc1cc2nc(SCc3ccc(F)cc3)n(Cc3cccs3)c(=N)c2cc1OC	Cruzain inh noDet inconclusive
O=c1[nH]c(=O)n(-c2ccccc2)c(O)c1/C=C1/C(c2ccccc2)=Nc2ccccc21	none
COc1ccc(Cl)cc1NC(=O)C(=O)N/N=C/c1cc(C)n(-c2ccc(C)cc2)c1C	Cruzain inh noDet 13µM
CCOc1ccc(-c2cn3c(n2)sc2cc(C(=O)NCCCN4CCCCCC4)ccc23)cc1	none
CCOC(=O)c1ccc(N2CCN(c3cc(Cl)ccc3C)CC2)c(NC(=O)Nc2ccc(OCC)cc2)c1	none
COC(=O)c1c(NC(=O)CSc2nnnn2-c2ccccc2)sc2c1CCC(C)C2 (configuration not stated)	Cruzain inh noDet 20µM
CCN(CC)c1ccc2cc(-c3nc(-c4ccc(OC)cc4)cs3)c(=O)oc2c1	Cruzain inh noDet 10µM
Cc1ccc2c(Cl)cc(Cl)c(OCC(=O)Nc3cccc(S(N)(=O)=O)c3)c2n1	none
CCOC(=O)c1ccc(N2CCN(c3cc(C)ccc3C)CC2)c(NC(=O)Nc2ccccc2)c1	Cruzain inh noDet 7.9µM
O=C(Nc1nc2ccc(S(=O)(=O)N3CCCC3)cc2s1)c1ccc(F)cc1	none
CCCN(CCC)C(=O)Cn1c(=O)n(-c2ccc(C)cc2)c(=O)c2ccc(C(=O)NCc3ccccc3Cl)cc21	none
O=C(NCCCc1nc2ccccc2n1Cc1ccc(Cl)cc1)C1CCCCC1	none
Cc1cc(NC(=O)COC(=O)c2oc3c(ccc4ccccc43)c2C)no1	Cruzain inh noDet 20µM
CNC(=O)C1CCN(Cc2cc3ccccc3n2Cc2cccc(C)c2)CC1	none
Cc1cc(NC(=O)CCS(=O)(=O)c2cc(Br)cc3c2N(C(=O)C2CC2)CC3)ccc1Br	none
CC1Cc2ccccc2N1C(=O)CSc1ccccc1 (configuration not stated)	none
O=C(CN(c1cccc(C(F)(F)F)c1)S(=O)(=O)c1ccc(Cl)c([N+](=O)[O-])c1)NCc1ccccc1Cl	Cruzain inh noDet 25µM
CCOC(=O)C1CCC(CN(Cc2ccc(Cl)cc2)S(=O)(=O)c2ccc(F)c(C(=O)Nc3cccc(F)c3)c2)CC1 (configuration not stated)	Cruzain inh noDet inconclusive
Cc1cc(C(=O)CSc2n[nH]c(-c3ccccc3F)n2)c(C)n1Cc1cccs1	Cruzain inh noDet 16µM
O[N+]1=CC=CCC1=S.On1ccccc1=S.[Zn]	Cruzain inh noDet 2.51µM, Cruzain inh Det 3.16µM
O=C(CSCc1ccc(F)cc1)N1CCc2c([nH]c3ccccc23)C1c1ccc(Cl)cc1 (configuration not stated)	Cruzain inh noDet 7.94µM
Cc1cc(C)cc(-n2nnnc2SCC(=O)Nc2nc(-c3ccc(Cl)cc3)cs2)c1	Cruzain inh noDet 6.31µM
Cc1cc(NC(=O)CSc2nc(-c3cccc(F)c3)nc3c2c(=O)n(C)c(=O)n3C)no1	none
Cc1ccc(CNC(=O)c2ccc(N3CCCC3)c(NC(=O)Nc3ccc(C)cc3)c2)cc1	none
CCOC(=O)C1=C(C)N=c2s/c(=C\c3cc(OC)c(OC)c(OC)c3)c(=O)n2C1/C=C/c1ccccc1 (configuration not stated)	none
Cc1ccc(-n2nc3c(c2NC(=O)c2ccc4c(c2)OCO4)CSC3)cc1	Cruzain inh noDet 16µM
COc1ccc(NC(=O)C(C)n2nc(-c3cc(C)ccc3C)c3c(c2=O)CCCC3)cc1 (configuration not stated)	none
O=C(/C=C/c1ccc(Br)cc1)c1ccc(NC2=NCCCS2)cc1	Cruzain inh noDet inconclusive
O=C(CS(=O)(=O)c1nc(-c2ccc(Cl)cc2)cn1-c1ccccc1)Nc1cccc(Cl)c1	Cruzain inh Det inconclusive
C=Cc1ccccc1Cl	none
Cc1ccc(NCc2cccn2-c2nnc(N3CCC(C(=O)NCc4ccc(OC(C)C)cc4)CC3)s2)cc1	none
CC(C)c1ccc(Nc2cc(C(=O)NCc3cccs3)c3ccccc3n2)cc1	Cruzain inh noDet 10µM
COc1ccc(-c2nn(CC(=O)NCc3ccccc3)c3c2cnc2ccc(F)cc23)cc1	Cruzain inh noDet inconclusive
NNS(=O)(=O)c1cc(C(=O)O)cc(C(=O)O)c1	none
CC1CN=C(Nc2cccc3ccccc23)S1 (configuration not stated)	none
CCN1C(c2ccccc2)=C(c2ccccc2)S/C1=C/C=C1\SC(=S)N(C)C1=O	Cruzain inh noDet 10µM
CC(C)C(NC(=O)c1ccccc1Cl)C(=O)OCc1nc2scc(-c3ccccc3Cl)c2c(=O)[nH]1 (configuration not stated)	Cruzain inh noDet 25µM
Cc1cccc(N=C2NC(=O)/C(=C\c3cccs3)S2)c1	Cruzain inh noDet 32µM
CCN(CC)S(=O)(=O)c1cc(C(=O)OCC(=O)c2ccc3c(c2)NC(=O)CO3)ccc1Cl	none
O=C(O)COc1cccc(-c2ocnc2-c2nc(-c3ccccc3)c(-c3ccccc3)o2)c1	Cruzain inh noDet 7.9µM

Screening data: PubChem, National Center for Advancing Translational Sciences (NCATS)
